Measured values published in PubChem BioAssay (NCATS).
“And” between values parts separate entries of the source, which are not always exact repeats. Equal entries are not always repeated. Results filed as inconclusive are left out.

Experiment: qHTS Assay for Lipid Storage Modulators (AID 1519)
Details: Drosophila S3 cells, BODIPY lipid droplet/cell ratio, laser cytometry; measured here: cell count channel max response; cells loaded with oleic acid
In short: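 Cells seeded at 5,000 per well were treated with compounds over a concentration series and loaded with oleic acid (400 uM, as added). Lipid droplet fluorescence (488 nm excitation, 500-530 nm channel) was read by laser-scanning cytometry and normalized to 20 uM Triacsin C.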

SMILES	max response
CC(=O)OC1CCC23CC1(C)CCC2C(C)(C)CC3OC(C)=O (stereo unspecified)	3.38%
O=C(c1cccc(F)c1)N1CCC[C@@]2(CCN(C(c3ccccc3)c3ccccc3)C2)C1	5.27%
COc1ccc2c(c1)[C@@]1(C)CCC[C@](C)(CO)C1CC2 (stereo partly specified)	17.7%
O=C(O)c1cc(O)c2c(c1)C(=O)c1cc(O)cc(O)c1C2=O	22.4%
COc1ccc(-c2cc(=O)c3c(OC)c(OC)c(OC)c(OC)c3o2)cc1	-19.4%
COc1ccc(-c2nc3cnc(Nc4cccc(OC)c4)nc3n(CCC#N)c2=O)cc1	16.5%
COc1ccc2c(c1)OCC(Cc1ccc(OC)c(OC(C)=O)c1)C2=O (stereo unspecified)	1.86%
CC(=O)OC1CC[C@]2(C)C(CC(OC(C)=O)[C@@]3(C)C4=CC(=O)OC(c5ccoc5)[C@]4(C)CCC23)C1(C)C (stereo partly specified)	6.99% and 9.73% and 16%
O=c1c(-c2ccccc2)coc2cc(O)cc(O)c12	-5.73%
COc1cccc(-c2nc(Nc3ccncc3)c3ccccc3n2)c1	-14.4%
N[C@H](C(=O)O)C(O)C(O)C(O)CO (stereo partly specified)	-0.517%
NCC1OC(n2cnc3c(=O)[nH]c(N)nc32)C(O)C1O (stereo unspecified)	-3.82%
COc1ccccc1CNc1ncnc2ccc(-c3cccnc3)cc12	-9.63%
CC1(C)C(O)CC[C@]2(C)C1CC[C@@]1(C)C2C(=O)C=C2[C@@H]3C[C@@](C)(C(=O)O)CC[C@@]3(C)CCC21C (stereo partly specified)	16.2%
O=c1c(O)c(-c2ccc(O)c(O)c2)oc2c(OC3OC(CO)C(O)C(O)C3O)c(O)cc(O)c12 (stereo unspecified)	-2.75%
CC1(C)C=CC(=O)[C@]2(C)C1CC(=O)[C@]1(C)C2CC[C@@]2(C)C(c3ccoc3)OC(=O)C3OC321 (stereo partly specified)	-7.57%
COc1c(-c2ccc(O)c(O)c2)oc2cc(O)cc(O)c2c1=O	-16.5%
O=C1CC[C@@]23/C=C/C(=O)NCCCCNCCCNC(=O)/C=C/c4ccc(c2c4)OC3C1 (stereo partly specified)	7.49%
COc1ccc2c(c1)OC/C(=C/c1ccc(O)c(O)c1)C2=O	0.529%
Nc1nc2n[nH]nc2c(=O)[nH]1	15.7%
CN(Cc1ccco1)c1nc(-c2cccc(C#N)c2)nc2ccccc12	1.16%
COc1ccc(C(=O)O)c(O)c1OC	8.57%

Same assay, conditions: Drosophila S3 cells, BODIPY lipid droplet/cell ratio, laser cytometry; measured here: lipid channel max response; cells loaded with oleic acid

SMILES	max response [%]
COC(=O)c1c(OC)cc2c(c1C)Oc1c(Cl)c(OC(C)=O)c(Cl)c(C)c1C(=O)O2	13
N#C/C(=C\c1ccc(O)c(O)c1)C(=O)NCCCCc1ccccc1	17.3
CC(=O)Oc1ccc2c(c1)CCC1C2CC[C@]2(C)C(OC(C)=O)CCC12 (stereo partly specified)	4.34
COc1ccc2c(c1)OCc1c-2oc2cc(OC)ccc12	8.38
O=c1cc(-c2ccc(O)c(O)c2)oc2cc(OC3OC(CO)C(O)C(O)C3O)cc(O)c12 (stereo unspecified)	11.2
Cc1ccccc1-c1ccc2ncnc(N(C)Cc3ccco3)c2c1	23.2
CC1=CC2C(CC1=O)C(C)=CCC2C(C)C (stereo unspecified)	5.28
CC(=O)Oc1ccc2c(c1C(C)C)CCC1C(C)(C)CCC[C@@]21C (stereo partly specified)	20.3
COc1cc(C/C=C/c2ccccc2)c(OC)cc1O	7.15
COC(=O)CCCOc1ccc(Cl)cc1Cl	23
C#C[C@]1(OC(C)=O)CCC2C3CCC4=CC(=O)CCC4C3CC[C@]21C (stereo partly specified)	-26.2
COC(=O)c1c(OC)cc2c(c1C)Oc1c(Cl)c(O)c(Cl)c(C)c1C(=O)O2	-5.08
CCOC(=O)c1c(C)cc(OC)cc1O	-5.56
COc1cccc(-c2cncnc2NCc2ccc(OC)cc2OC)c1	8.96
CC1(C)[C@@H](O)CC[C@]2(C)C3C(=O)C=C4C5C[C@@](C)(C(=O)O)CC[C@]5(C)CC[C@@]4(C)[C@]3(C)CC[C@@H]12 (stereo partly specified)	11.1
CN(Cc1ccco1)c1nc(-c2ccccc2Cl)nc2ccccc12	24.3
COc1cc(-c2coc3cc(OCc4ccccc4)c(OC)c(O)c3c2=O)cc(O)c1OC	-4.66
CC(=O)OC1CC2C(C)(C)CCC(=O)[C@@]2(C)C2CC[C@@]3(C)C(c4ccoc4)OC(=O)C4OC43[C@]12C (stereo partly specified)	3.26
CC(=O)OC1CCC23CC1(C)CCC2C(C)(C)CC3OC(C)=O (stereo unspecified)	6.37
O=C(c1cccc(F)c1)N1CCC[C@@]2(CCN(C(c3ccccc3)c3ccccc3)C2)C1	-12.6
COc1ccc2c(c1)[C@@]1(C)CCC[C@](C)(CO)C1CC2 (stereo partly specified)	28.8
O=C(O)c1cc(O)c2c(c1)C(=O)c1cc(O)cc(O)c1C2=O	36.4
COc1ccc(-c2cc(=O)c3c(OC)c(OC)c(OC)c(OC)c3o2)cc1	-24.9
COc1ccc(-c2nc3cnc(Nc4cccc(OC)c4)nc3n(CCC#N)c2=O)cc1	-2.36
